Experiment [1] can be described thus: reducers of endogenous Her2 protein level, primary screen, SKBR3 breast tumor cells, AlphaScreen, ATP viability (AID 461;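 active = Her2 level under about 52% in both replicate screens, with viability over 70% of control, limit read from the data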;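 for Her2 level: lower value means less Her2 protein in the cells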;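 for viability: percent of carrier control wells set as 100% viability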). The settings on record: 18-24 h, measured here: SKBR3 viability, ATP luminescence, at 10 µM.
Experiment [2] concerns the target Receptor tyrosine-protein kinase erbB-2 (Homo sapiens) (UniProt P04626). Described as above. The settings on record: 18-24 h, at 10 µM, stronger effect = lower value.
Experiment [3] is described as follows: SK-BR-3 cell growth inhibitors, pilot screen, 24 h, human (AID 572;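 active = viability at or below 10% of carrier control in both of two separate runs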;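 note: compound exposure lasted between 18 and 24 h rather than exactly 24 h; 100% = carrier-treated control wells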). The settings on record: SK-BR-3 viability, CellTiter-Glo luminescence, at 10 µM, stronger effect = lower value.
Experiment [4] in a line: growth inhibitors of H69AR lung tumor, primary screen, human, duplicate replicates (AID 580;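 active = viability at or under a set limit in both replicates, limit being median viability minus 3 SD, cut at about 48% in these data, passing the limit was not always enough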;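 note: 100% = mean luminescence of untreated wells and 0% = no signal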). The conditions noted are these: H69AR lung tumor cells viability, ATP luminescence, 72 h; at 10 µM; stronger effect = lower value.
Experiment [5] can be described thus: reversal of MRP1-mediated doxorubicin resistance, pilot screen, H69AR cells, doxorubicin co-treatment (AID 601;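 active = viability loss from added drug above about 55%, and viability with drug at most 40%, in both replicates, limit read from the data, passing the limit was not always enough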). The conditions noted are these: CellTiter-Glo, 72 h, at 10 µM; for differential viability (reversal): stronger effect = higher value.
The nature of experiment [6]: 384-well plate pilot, post-Golgi transport modulator project, inhibition of yeast transport mutant growth (AID 636; in the data active = inhibition above about 31%). The settings on record: absorbance 615 nm, about 18 h, stronger effect = higher value.
The nature of experiment [7]: growth suppression of yeast trafficking mutant, preliminary HTS, modulators of trafficking downstream of Golgi apparatus project, 1536-format plate, OD 615 nm (AID 637). The conditions noted are these: yeast transport mutant growth, absorbance 615 nm, 18 h; stronger effect = higher value.
The mark [8] stands for this setting: H69AR cells + 2 uM doxorubicin, measured here: viability with 2 uM doxorubicin, stronger effect = lower value.
[9] abbreviates: H69AR cells, compound alone cytotoxicity.

Each structure is given as a SMILES string. The source made the active and inactive calls. Cut-off read from the data, not from the text of the source, unless noted: active = inhibition above about 30%; inactive = the rest.

Receptor tyrosine-protein kinase erbB-2 (Homo sapiens), sequence (P04626 whole entry, looked up): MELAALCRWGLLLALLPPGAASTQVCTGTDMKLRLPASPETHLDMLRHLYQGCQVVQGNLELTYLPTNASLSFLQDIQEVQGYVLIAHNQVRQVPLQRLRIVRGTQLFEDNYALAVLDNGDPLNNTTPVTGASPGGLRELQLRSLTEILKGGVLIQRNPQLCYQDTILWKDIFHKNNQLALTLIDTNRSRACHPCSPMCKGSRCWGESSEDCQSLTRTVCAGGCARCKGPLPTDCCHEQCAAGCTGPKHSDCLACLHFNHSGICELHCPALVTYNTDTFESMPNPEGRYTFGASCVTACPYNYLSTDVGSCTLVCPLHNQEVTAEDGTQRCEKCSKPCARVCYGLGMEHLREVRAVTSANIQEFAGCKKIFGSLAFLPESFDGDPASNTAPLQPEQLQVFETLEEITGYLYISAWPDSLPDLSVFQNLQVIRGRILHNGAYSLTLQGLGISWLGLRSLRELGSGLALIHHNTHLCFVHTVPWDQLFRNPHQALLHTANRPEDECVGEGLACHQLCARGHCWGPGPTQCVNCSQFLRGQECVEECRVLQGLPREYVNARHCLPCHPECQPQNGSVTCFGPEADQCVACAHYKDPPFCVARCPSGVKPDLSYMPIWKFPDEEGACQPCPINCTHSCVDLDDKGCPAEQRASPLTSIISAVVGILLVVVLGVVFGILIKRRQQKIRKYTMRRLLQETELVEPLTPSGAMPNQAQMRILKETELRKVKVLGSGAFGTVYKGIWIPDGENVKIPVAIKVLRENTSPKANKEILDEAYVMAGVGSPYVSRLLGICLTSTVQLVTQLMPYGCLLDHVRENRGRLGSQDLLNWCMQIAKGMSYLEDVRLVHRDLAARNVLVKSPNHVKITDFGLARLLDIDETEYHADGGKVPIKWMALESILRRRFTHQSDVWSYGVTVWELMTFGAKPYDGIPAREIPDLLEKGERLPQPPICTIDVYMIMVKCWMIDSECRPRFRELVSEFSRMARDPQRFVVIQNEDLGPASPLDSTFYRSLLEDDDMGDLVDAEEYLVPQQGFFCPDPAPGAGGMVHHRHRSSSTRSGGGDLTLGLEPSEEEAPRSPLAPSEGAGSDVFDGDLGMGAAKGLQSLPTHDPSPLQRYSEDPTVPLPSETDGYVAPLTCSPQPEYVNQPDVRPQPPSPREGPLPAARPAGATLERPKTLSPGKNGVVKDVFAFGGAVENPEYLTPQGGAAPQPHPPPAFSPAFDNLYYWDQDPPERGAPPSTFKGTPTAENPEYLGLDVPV

Take `NC(=O)c1cc(-c2ccccc2)nc(N2CCOCC2)n1`: the viability in experiment [1] was 102%; in experiment [3] it was 102% (inactive); in experiment [4] it was 84.4% (inactive); in experiment [5] (setting [8]), 72.3%; in experiment [5] (setting [9]), 84.4%. Besides, the Her2 level in experiment [2] was 69.5% (inactive). For the same compound, the differential viability (reversal) in experiment [5] (H69AR cells + 2 uM doxorubicin) is 12.1% (inactive). Further, the inhibition in experiment [6] is -2.97% (inactive); in experiment [7], -6.35% (inactive).

Regarding `Cc1cccc(NC(=O)c2cc(NC(=O)c3ccco3)ccc2N2CCCCC2)c1`, the viability in experiment [1] was 85%; in experiment [3] it was 85% (inactive); in experiment [4] it was 65.9% (inactive); in experiment [5] (setting [8]) it was 48%; in experiment [5] (setting [9]), 65.9%. For the same compound, the Her2 level in experiment [2] is 80.5% (inactive). Further, in experiment [5] (H69AR cells + 2 uM doxorubicin), the differential viability (reversal) is 17.8% (inactive). In addition, the inhibition in experiment [6] was -4.4% (inactive); in experiment [7], 2.46% (inactive).

Regarding `CCOC(=O)c1cnn(-c2sc(C(=O)OCC)c(C)c2C(=O)OCC)c1N`, the viability in experiment [1] was 95%; in experiment [3], 95% (inactive); in experiment [4] it was 15.8% (active); in experiment [5] (setting [8]) it was 41.6%; in experiment [5] (setting [9]), 15.8%. Also, in experiment [2], the Her2 level is 93.5% (inactive). Besides, in experiment [5] (H69AR cells + 2 uM doxorubicin), the differential viability (reversal) was -25.8% (inactive). In addition, the inhibition in experiment [6] was 0.27% (inactive); in experiment [7], -4.6% (inactive).

As to `CCOC(=O)c1ccc(N=Cc2nc(-c3ccccc3)oc2OC(C)=O)cc1`, the viability is 106% in experiment [1]; 106% (inactive) in experiment [3]; 17.9% (active) in experiment [4]; 23.2% in experiment [5] (setting [8]); 17.9% in experiment [5] (setting [9]). For the same compound, in experiment [2], the Her2 level is 75.5% (inactive). For the same compound, the differential viability (reversal) in experiment [5] (H69AR cells + 2 uM doxorubicin) was -5.29% (inactive). Moreover, the values for the inhibition in experiment [6] and in experiment [7] were -4.47% (inactive) and -2.38% (inactive), respectively.

`Cn1c(-c2ccc(C(C)(C)C)cc2)n[nH]c1=S`: the viability in experiment [1] was 106%; in experiment [3], 106% (inactive); in experiment [4], 82.1% (inactive); in experiment [5] (setting [8]), 80.4%; in experiment [5] (setting [9]), 82.1%. Besides, the Her2 level in experiment [2] was 106% (inactive). The differential viability (reversal) in experiment [5] (H69AR cells + 2 uM doxorubicin) was 1.74% (inactive). For the same compound, the inhibition in experiment [6] is -4.68% (inactive); in experiment [7] it was -2.13% (inactive).

Regarding `CCCOc1ccccc1C1CC(=O)Nc2cc3c(cc21)OCCO3` (stereo not given), the viability in experiment [1] is 84%; in experiment [3], 84% (inactive); in experiment [4], 34.3% (active); in experiment [5] (setting [8]), 73.5%; in experiment [5] (setting [9]), 34.3%. Also, the Her2 level in experiment [2] was 67% (inactive). Also, the differential viability (reversal) in experiment [5] (H69AR cells + 2 uM doxorubicin) is -39.2% (inactive). The figures for the inhibition in experiment [6] and in experiment [7] were -4.93% (inactive) and -2.3% (inactive), respectively.

For `c1ccc(CN2CCN(c3ncnc4c3[nH]c3ccccc34)CC2)cc1`, the viability in experiment [1] was 121%; in experiment [3], 121% (inactive); in experiment [4] it was 60.6% (inactive); in experiment [5] (setting [8]) it was 83.2%; in experiment [5] (setting [9]), 60.6%. Further, the Her2 level in experiment [2] is 47% (active). Further, in experiment [5] (H69AR cells + 2 uM doxorubicin), the differential viability (reversal) was -22.6% (inactive). Also, the figures for the inhibition in experiment [6] and in experiment [7] were -6% (inactive) and 2.1% (inactive), respectively.

In the case of `O=c1c2ccccc2nc(SCc2nnc(-c3ccccc3Br)o2)n1-c1ccccc1`, the viability in experiment [1] is 77%; in experiment [3], 77% (inactive); in experiment [4], 84.2% (inactive); in experiment [5] (setting [8]), 87.5%; in experiment [5] (setting [9]), 84.2%. In experiment [2], the Her2 level is 95.5% (inactive). The differential viability (reversal) in experiment [5] (H69AR cells + 2 uM doxorubicin) is -3.29% (inactive). The figures for the inhibition in experiment [6] and in experiment [7] were -0.27% (inactive) and 3.77% (inactive), respectively.

Regarding `Oc1ccc(N2CCN(C(c3ccncc3)c3nnnn3C3CCCC3)CC2)cc1` (stereo not given), the viability in experiment [1] is 76%; in experiment [3], 76% (inactive); in experiment [4], 91.9% (inactive); in experiment [5] (setting [8]), 87.6%; in experiment [5] (setting [9]) it was 91.9%. In addition, the Her2 level in experiment [2] is 82.5% (inactive). In addition, the differential viability (reversal) in experiment [5] (H69AR cells + 2 uM doxorubicin) is 4.33% (inactive). The inhibition is -5.2% (inactive) in experiment [6] and 2.58% (inactive) in experiment [7].

As to `COc1ccc(CNc2oc(COc3ccccc3Cl)nc2C#N)cc1`, the viability in experiment [1] is 84%; in experiment [3] it was 84% (inactive); in experiment [4] it was 87.3% (inactive); in experiment [5] (setting [8]), 92.1%; in experiment [5] (setting [9]) it was 87.3%. Moreover, the Her2 level in experiment [2] is 68.5% (inactive). Also, the differential viability (reversal) in experiment [5] (H69AR cells + 2 uM doxorubicin) is -4.78% (inactive). Besides, the values for the inhibition in experiment [6] and in experiment [7] were 0.26% (inactive) and 14.1% (inactive), respectively.

`CCC1CCc2c(sc3ncnc(N4CCOCC4)c23)C1` (stereo not given): the viability in experiment [1] is 89.5%; in experiment [3], 89.5% (inactive); in experiment [4], 89.3% (inactive); in experiment [5] (setting [8]), 104%; in experiment [5] (setting [9]), 89.3%. Besides, the Her2 level in experiment [2] was 87% (inactive). The differential viability (reversal) in experiment [5] (H69AR cells + 2 uM doxorubicin) is -14.3% (inactive). Moreover, the inhibition in experiment [6] is -5.14% (inactive); in experiment [7] it was -0.16% (inactive).

Regarding `COc1ccccc1NC(=O)NCCCN1CCN(c2cccc(Cl)c2)CC1`, the viability is 77% in experiment [1]; 77% (inactive) in experiment [3]; 72.6% (inactive) in experiment [4]; 86.8% in experiment [5] (setting [8]); 72.6% in experiment [5] (setting [9]). The Her2 level in experiment [2] is 70.5% (inactive). In addition, in experiment [5] (H69AR cells + 2 uM doxorubicin), the differential viability (reversal) was -14.3% (inactive). In addition, the inhibition in experiment [6] was 4.4% (inactive); in experiment [7], -7.7% (inactive).

Regarding `CCOC(=O)c1cc2sc(C)cc2n1CC(=O)NCc1ccc(F)cc1`, the viability is 65% in experiment [1]; 65% (inactive) in experiment [3]; 69.4% (inactive) in experiment [4]; 52.3% in experiment [5] (setting [8]); 69.4% in experiment [5] (setting [9]). For the same compound, the Her2 level in experiment [2] was 73% (inactive). In addition, the differential viability (reversal) in experiment [5] (H69AR cells + 2 uM doxorubicin) is 17.1% (inactive). For the same compound, the inhibition in experiment [6] was -6.32% (inactive); in experiment [7], -3% (inactive).

`O=C(CC(=O)c1cc(Cl)ccc1O)c1ccccc1`: the viability in experiment [1] was 131%; in experiment [3] it was 131% (inactive); in experiment [4] it was 11.4% (active); in experiment [5] (setting [8]), 21%; in experiment [5] (setting [9]) it was 11.4%. The Her2 level in experiment [2] is 89% (inactive). Also, the differential viability (reversal) in experiment [5] (H69AR cells + 2 uM doxorubicin) is -9.6% (inactive). Also, the inhibition is 94.7% (active) in experiment [6] and 61.3% (active) in experiment [7].

In the case of `CCOC(=O)/C=C(\C)Sc1cc(=O)oc2ccccc12`, the viability in experiment [1] was 94.5%; in experiment [3], 94.5% (inactive); in experiment [4] it was 6.09% (active); in experiment [5] (setting [8]) it was 3.73%; in experiment [5] (setting [9]) it was 6.09%. In experiment [2], the Her2 level is 47.5% (active). In addition, the differential viability (reversal) in experiment [5] (H69AR cells + 2 uM doxorubicin) was 2.37% (inactive). In addition, the inhibition in experiment [6] is -0.92% (inactive); in experiment [7], 1.45% (inactive).

The record behind these values is PubChem BioAssay.
